Measured values reported in PubChem BioAssay (Tox21).
Values joined by “and” are separate entries in the source; they are usually repeats but may differ in a detail not shown here. Equal values may be shown once. Active and inactive are the calls of the source. Entries that show only a call come without a potency. Unless noted, the call rests on the fitted dose curve; in most records, active means well fitted curve in the direction sought with a large enough effect in the repeat runs; inconclusive means weak or mixed curves; inactive means no such curve, though single readings can be large; an effect the other way counts as inactive or inconclusive.

Assays:
[1] = qHTS assay to identify small molecule antagonists of the thyroid receptor (TR) signaling pathway - cell viability counter screen (AID 743064); further: nearly all actives have a fitted effect of over 50% in size; further: potency means the concentration at half of the fitted maximal effect
How it was run: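 In-well cytotoxicity read by CellTiter-Fluor (30 min, 37 C) following 23.5 h exposure of GH3 cells bearing a TRE-luciferase sensor. Compounds were added alongside 1 nM (final) T3 to drive TR transactivation.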

[2] = qHTS assay to identify small molecule antagonists of the thyroid receptor (TR) signaling pathway (AID 743065); further: nearly all actives have a fitted effect of over 55% in size; further: potency means the concentration at half of the fitted maximal effect
How it was run: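 Antagonism measured as loss of luciferase signal in GH3 cells stably carrying a TRE-luciferase reporter, co-treated with compound and T3 (1 nM final) for 23.5 h at 37 C. Viability was read in the same well by CellTiter-Fluor.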

[3] = tested on: thyroid hormone receptor (rat, GH3 cells); assay: qHTS assay to identify small molecule agonists of the thyroid receptor (TR) signaling pathway (AID 743066; calls by dose curve)
[4] = biological target: Estrogen receptor (Homo sapiens) (UniProt P03372); assay: qHTS assay to identify small molecule antagonists of the estrogen receptor alpha (ER-alpha) signaling pathway (AID 743069; active means well fitted curve in the direction sought with a large enough effect in the signal ratio in the repeat runs, not every such curve was filed as active; inconclusive means weak or mixed curves, or effect the other way; inactive means no such curve, though single readings can be large or run the other way; the % refers to the signal ratio; further: potency means the concentration at half of the fitted maximal effect)
Sequence of Estrogen receptor (Homo sapiens) (P03372 whole entry, looked up): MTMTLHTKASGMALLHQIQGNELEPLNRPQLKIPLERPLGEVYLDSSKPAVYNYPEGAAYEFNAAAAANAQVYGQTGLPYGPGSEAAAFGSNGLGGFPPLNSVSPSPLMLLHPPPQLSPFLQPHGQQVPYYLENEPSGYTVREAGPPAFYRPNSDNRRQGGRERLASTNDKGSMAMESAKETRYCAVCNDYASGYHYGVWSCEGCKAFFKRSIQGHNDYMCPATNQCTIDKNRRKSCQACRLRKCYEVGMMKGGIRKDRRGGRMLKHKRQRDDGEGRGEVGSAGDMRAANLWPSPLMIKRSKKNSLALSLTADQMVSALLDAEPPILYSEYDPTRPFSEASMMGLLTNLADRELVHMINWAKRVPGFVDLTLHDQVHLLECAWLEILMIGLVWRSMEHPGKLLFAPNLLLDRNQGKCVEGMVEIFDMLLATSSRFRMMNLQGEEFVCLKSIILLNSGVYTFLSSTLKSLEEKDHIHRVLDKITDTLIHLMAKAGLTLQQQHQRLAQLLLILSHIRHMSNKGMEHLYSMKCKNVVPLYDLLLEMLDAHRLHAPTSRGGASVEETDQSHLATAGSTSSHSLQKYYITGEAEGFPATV
How it was run: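 ER-alpha-UAS-bla GripTite HEK293 line; 2% charcoal-stripped FBS overnight; plated, 4 hr 37C/5% CO2; cpd in DMSO + 17beta-estradiol, 18 hr 37C; LiveBLAzer B/G FRET substrate 2 hr RT; fluorescence intensity.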

[5] = qHTS assay to identify small molecule antagonists of the estrogen receptor alpha (ER-alpha) signaling pathway - cell viability counter screen (AID 743074; calls by dose curve;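 further: HEK293 cells carrying ER-alpha-UAS-bla reporter stimulated with 17beta-estradiol; nearly all actives have a fitted effect of over 45% in size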)
[6] = biological target: Estrogen receptor (Homo sapiens) (UniProt P03372); assay: qHTS assay to identify small molecule agonists of the estrogen receptor alpha (ER-alpha) signaling pathway (AID 743075; calls by dose curve;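 further: HEK293 GripTite cells with ER-alpha and UAS-driven beta-lactamase reporter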)
[7] = biological target: Estrogen receptor (Homo sapiens) (UniProt P03372); assay: qHTS assay to identify small molecule agonists of the estrogen receptor alpha (ER-alpha) signaling pathway using the BG1 cell line (AID 743079); further: nearly all actives have a fitted effect of over 20% in size; further: potency means the concentration at half of the fitted maximal effect
[8] = qHTS assay to identify small molecule antagonists of the estrogen receptor alpha (ER-alpha) signaling pathway using the BG1 cell line - cell viability counter screen (AID 743081);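 further: compound given together with 17beta-estradiol as the ER stimulus; nearly all actives have a fitted effect of over 45% in size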; further: potency means the concentration at half of the fitted maximal effect
Aromatase (Homo sapiens) = Aromatase (Homo sapiens) (UniProt P11511); assay: qHTS assay to identify aromatase inhibitors (AID 743083); further: series mostly up to about 70 µM; nearly all actives have a fitted effect of over 55% in size
Sequence of Aromatase (Homo sapiens) (P11511 whole entry, looked up): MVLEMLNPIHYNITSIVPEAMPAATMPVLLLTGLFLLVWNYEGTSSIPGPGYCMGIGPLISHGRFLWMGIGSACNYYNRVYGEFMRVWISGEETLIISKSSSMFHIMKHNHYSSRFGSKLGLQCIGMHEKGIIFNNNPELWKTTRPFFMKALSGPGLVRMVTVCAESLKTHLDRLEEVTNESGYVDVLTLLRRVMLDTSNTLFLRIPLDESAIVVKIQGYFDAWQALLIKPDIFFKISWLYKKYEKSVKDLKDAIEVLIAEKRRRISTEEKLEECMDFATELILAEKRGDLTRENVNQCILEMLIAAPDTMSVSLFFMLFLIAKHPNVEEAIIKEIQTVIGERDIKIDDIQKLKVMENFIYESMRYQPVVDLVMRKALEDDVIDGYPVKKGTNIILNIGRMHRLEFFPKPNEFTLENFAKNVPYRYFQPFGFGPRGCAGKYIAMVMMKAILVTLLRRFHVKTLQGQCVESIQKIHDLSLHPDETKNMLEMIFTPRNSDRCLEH

[9] = qHTS assay to identify aromatase inhibitors - cell viability counter screen (AID 743084);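 further: cells stimulated with testosterone during compound exposure; nearly all actives have a fitted effect of over 55% in size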; further: potency means the concentration at half of the fitted maximal effect
[10] = biological target: Aryl hydrocarbon receptor (Homo sapiens) (UniProt P35869); assay: qHTS assay to identify small molecule that activate the aryl hydrocarbon receptor (AhR) signaling pathway (AID 743085); further: nearly all actives have a fitted effect of over 15% in size; further: potency means the concentration at half of the fitted maximal effect;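 on activation: HG2L7.5c1 human HepG2 liver cells with stably integrated DRE-driven firefly reporter; series mostly up to about 70 µM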
Sequence of Aryl hydrocarbon receptor (Homo sapiens) (P35869 whole entry, looked up): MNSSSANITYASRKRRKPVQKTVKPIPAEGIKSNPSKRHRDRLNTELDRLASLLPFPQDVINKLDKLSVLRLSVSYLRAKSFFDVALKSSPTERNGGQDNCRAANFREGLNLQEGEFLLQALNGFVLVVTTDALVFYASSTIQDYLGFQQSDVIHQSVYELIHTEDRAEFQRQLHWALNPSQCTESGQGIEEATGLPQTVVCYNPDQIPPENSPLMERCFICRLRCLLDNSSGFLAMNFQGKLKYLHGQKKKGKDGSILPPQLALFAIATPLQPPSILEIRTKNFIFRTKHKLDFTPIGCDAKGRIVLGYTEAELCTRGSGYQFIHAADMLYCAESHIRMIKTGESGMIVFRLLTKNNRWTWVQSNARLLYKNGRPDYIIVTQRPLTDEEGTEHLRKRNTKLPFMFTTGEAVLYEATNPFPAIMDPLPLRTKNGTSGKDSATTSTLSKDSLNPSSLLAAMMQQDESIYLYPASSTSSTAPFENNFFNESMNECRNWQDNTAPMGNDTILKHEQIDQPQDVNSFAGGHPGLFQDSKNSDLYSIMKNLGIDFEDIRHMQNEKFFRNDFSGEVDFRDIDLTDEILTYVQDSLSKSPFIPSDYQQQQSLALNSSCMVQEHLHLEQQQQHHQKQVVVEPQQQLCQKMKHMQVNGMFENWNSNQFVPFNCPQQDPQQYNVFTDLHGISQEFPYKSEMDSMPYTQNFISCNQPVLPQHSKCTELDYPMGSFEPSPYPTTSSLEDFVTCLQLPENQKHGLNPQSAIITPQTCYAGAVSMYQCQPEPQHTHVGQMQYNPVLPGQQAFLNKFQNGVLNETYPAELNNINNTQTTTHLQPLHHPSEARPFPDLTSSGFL
How it was run: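 Luminescence (ONE-Glo) from a dioxin-responsive-element luciferase reporter in HG2L7.5c1 HepG2 cells after 24 hr compound exposure at 37C; viability measured by CellTiter-Fluor fluorescence beforehand.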

[11] = qHTS assay to identify small molecule that activate the aryl hydrocarbon receptor (AhR) signaling pathway - cell viability counter screen (AID 743086); further: nearly all actives have a fitted effect of over 45% in size; further: potency means the concentration at half of the fitted maximal effect
How it was run: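 Cytotoxicity counter screen: CellTiter-Fluor signal (30 min, 37 C) in 4000 HepG2 cells/well carrying the DRE-luciferase reporter, following 24 h compound exposure at 37 C.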

[12] = qHTS assay for small molecule agonists of the antioxidant response element (ARE) signaling pathway - cell viability counter screen (AID 743203; calls by dose curve; further: nearly all actives have a fitted effect of over 55% in size)
How it was run: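 Seeded at 2,000 cells/well, ARE-bla HepG2 cells were incubated 5 hrs before compound addition. After 16 hrs of treatment at 37C with 5% CO2, CellTiter-Glo reagent was added and luminescence read 30 min later.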

[13] = qHTS assay for small molecule activators of the heat shock response signaling pathway - cell viability counter screen (AID 743209); further: nearly all actives have a fitted effect of over 50% in size
How it was run: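 First, HSE-bla HeLa cells were seeded at 1500 cells/well and kept overnight at 37 C. Next, compounds were pinned in and incubated 5 h. After the FRET substrate step, CellTiter-Glo was added and luminescence read 30 min later.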

[14] = qHTS assay for small molecule activators of the heat shock response signaling pathway (AID 743210; active means well fitted activation curve with a large enough effect in the signal ratio in the repeat runs, with a control signal flat, not every such curve was filed as active; inconclusive means weak or mixed curves; the % refers to the signal ratio;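 further: HeLa cells with beta-lactamase reporter driven by heat shock elements; series mostly up to about 63 µM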)
How it was run: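 HeLa HSE-bla cells, overnight plating; cpd in DMSO 5 h, 37 C; LiveBLAzer B/G FRET substrate 2.5 h RT; fluorescence intensity read.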

[15] = qHTS assay to identify small molecule antagonists of the estrogen receptor alpha (ER-alpha) signaling pathway using the BG1 cell line (AID 743080; calls by dose curve;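 further: BG1 cells stimulated with 17beta-estradiol alongside compound; series mostly up to about 70 µM; nearly all actives have a fitted effect of over 25% in size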)
How it was run: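 Luciferase inhibition measured with ONE-Glo after 30 min at RT in BG1Luc4E2 cells given test compounds and 17beta-estradiol for 21.5 h at 37 C; CellTiter-Fluor viability read in the same wells beforehand.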

[16] = qHTS assay to identify small molecule antagonists of the peroxisome proliferator-activated receptor gamma (PPARg) signaling pathway - cell viability counter screen (AID 743194); further: nearly all actives have a fitted effect of over 55% in size
How it was run: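 Viability was measured as CellTiter-Glo luminescence in GeneBLAzer PPARg UAS-bla HEK293H cells. These cells had been exposed 17 h at 37 C to compounds together with rosiglitazone at 50 nM final, with the beta-lactamase readout taken in the same wells.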

[17] = qHTS assay for small molecule agonists of the antioxidant response element (ARE) signaling pathway (AID 743202; active means well fitted activation curve with a large enough effect in the signal ratio in the repeat runs, not every such curve was filed as active; inconclusive means weak or mixed curves, or effect the other way; inactive means no such curve, though single readings can be large or run the other way; the % refers to the signal ratio)
How it was run: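 Quantitative high-throughput format in HepG2 cells bearing an integrated ARE-beta-lactamase reporter. Compound exposure lasted 16 h at 37 C, and fluorescence was read 2 h after adding LiveBLAzer B/G substrate at room temperature.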

[18] = biological target: Peroxisome proliferator-activated receptor gamma (Homo sapiens) (UniProt P37231); assay: qHTS assay to identify small molecule agonists of the peroxisome proliferator-activated receptor gamma (PPARg) signaling pathway (AID 743094; active means well fitted activation curve with a large enough effect in the signal ratio in the repeat runs, not every such curve was filed as active; inconclusive means weak or mixed curves, or effect the other way; inactive means no such curve, though single readings can be large or run the other way; the % refers to the signal ratio)
Sequence of Peroxisome proliferator-activated receptor gamma (Homo sapiens) (P37231 whole entry, looked up): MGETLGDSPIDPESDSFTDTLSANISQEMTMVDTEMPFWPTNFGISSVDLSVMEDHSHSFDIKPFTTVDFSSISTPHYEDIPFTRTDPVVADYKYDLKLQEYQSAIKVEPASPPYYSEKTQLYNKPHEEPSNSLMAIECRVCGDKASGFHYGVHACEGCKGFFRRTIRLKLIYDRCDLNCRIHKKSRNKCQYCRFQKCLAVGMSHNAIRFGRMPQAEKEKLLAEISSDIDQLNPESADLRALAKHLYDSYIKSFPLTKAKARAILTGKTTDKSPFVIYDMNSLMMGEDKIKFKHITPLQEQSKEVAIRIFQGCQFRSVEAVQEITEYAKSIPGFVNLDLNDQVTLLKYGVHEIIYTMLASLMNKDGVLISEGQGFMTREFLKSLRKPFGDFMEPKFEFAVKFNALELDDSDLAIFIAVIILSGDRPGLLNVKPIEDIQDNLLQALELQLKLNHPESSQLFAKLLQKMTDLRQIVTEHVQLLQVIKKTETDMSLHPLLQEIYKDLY
How it was run: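 Quantitative HTS agonist mode: stable HEK293H line with UAS-beta-lactamase reporter under PPARg control, 17 h compound exposure at 37C, fluorescence after 1 h FRET substrate loading at room temperature.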

[19] = biological target: Peroxisome proliferator-activated receptor gamma (Homo sapiens) (UniProt P37231); assay: qHTS assay to identify small molecule antagonists of the peroxisome proliferator-activated receptor gamma (PPARg) signaling pathway (AID 743191; calls by dose curve; further: series mostly up to about 63 µM; nearly all actives have a fitted effect of over 30% in size)
How it was run: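 Beta-lactamase reporter under UAS control in HEK293H PPARg-bla cells; compound treatment 17 h at 37C. Read-out: fluorescence intensity after 1 h room-temperature incubation with LiveBLAzer B/G FRET substrate.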

Row | Structure (SMILES) | Potency [1] | Potency [2] | outcome [3] | Potency [4] | outcome [5] | Potency [6] | Potency [7] | Potency [8] | Potency (Aromatase (Homo sapiens)) | Potency [9] | Potency [10] | Potency [11] | Potency [12] | outcome [13] | outcome [14] | outcome [15] | outcome [16] | Potency [17] | outcome [18] | outcome [19]
1 | CCCCOC(=O)c1ccc(N)cc1 | inactive | 21.1 µM (active) and 21.4 µM (active) | inactive | 24.2 µM [inconclusive] (active) | inactive | inactive | 23.7 µM (active) and 33.9 µM (active) | inactive | inactive | inactive | 23.7 µM (active) | inactive | inactive | inactive | inactive |  |  |  |  | 
2 | COc1ccc(N)c(C)c1 | inactive | inactive | inactive | inactive | inactive | inactive |  | inactive | inactive | inactive |  | inactive | inactive | inactive | inactive | inactive | inactive | inactive |  | 
3 | O=S(=O)(O)c1ccc(N=Nc2c(O)ccc3cc(S(=O)(=O)O)ccc23)cc1 | 30.8 µM (active) and 27.3 µM (active) | inactive | inactive | inactive | inactive | inactive | inactive | 27.4 µM (active) and 27.3 µM (active) | inactive | 15.4 µM (active) and 19.3 µM (active) |  | 13.7 µM (active) and 8.63 µM (active) | inactive | inactive | inactive | inactive | inactive | inactive |  | 
4 | CSc1ccc(Cl)cc1 | inactive | inactive | inactive | inactive | inactive | inactive | inactive | inactive | inactive | inactive |  | inactive | inactive | inactive | inactive | inactive | inactive | inactive | inactive | 
5 | Cc1ccc(S(=O)(=O)N=C=O)cc1 | inactive | inactive | inactive | inactive | inactive | inactive | inactive | inactive | inactive | inactive |  | inactive | inactive | inactive | inactive | inactive | inactive | inactive | inactive | 
6 | OCc1cccc(Oc2ccccc2)c1 | inactive | inactive | inactive |  | inactive |  |  | inactive | inactive | inactive | inactive | inactive | inactive | inactive | inactive |  | inactive | inactive | inactive | 
7 | O=C(O)c1ccccc1C(=O)O | inactive | inactive | inactive | inactive | inactive | inactive | inactive | inactive | inactive | inactive |  | inactive | inactive | inactive | inactive | inactive | inactive | inactive |  | 
8 | NCCN1CCNCC1 | inactive | inactive | inactive | inactive |  | inactive | inactive | inactive | inactive | inactive | inactive | inactive | inactive | inactive | inactive | inactive |  | inactive | inactive | inactive
9 | CC(C)CCCCCCCOC(=O)CCCCC(=O)OCCCCCCCC(C)C | inactive | inactive | inactive |  | inactive |  |  | inactive | inactive | inactive | inactive | inactive | inactive | inactive | inactive |  |  | inactive | inactive | inactive
